# Measurements taken from PubChem BioAssay.
# Calls of active or inactive are those of the source.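 How the source made its calls, unless noted: active means fluorescence slope higher than the sample average by over 3 SD (cut at about -0.22 in these data, passing the limit was not always enough); inactive means the rest.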
# Tested on: not listed separately
# Test: inhibitors of E-selectin induction by TNFa, primary screen, imaging, HUVEC, immunofluorescence, MLSMR starter and 10KST1 sets (AID 487;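 active means visually confirmed hit in the image check and inhibition above 20%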;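 on inhibition: signal is fraction of cell area covered by stained E-selectin grains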;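 on nuclei count: 100% = median nuclei count of all wells on the same plate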)
# Conditions: HUVEC TNFalpha-induced E-selectin immunofluorescence imaging, at 2 µM; inhibition: stronger effect = higher value; nuclei count: measured here: cell number, toxicity
SMILES,nuclei count,inhibition
CSc1nnc2c3ccccc3n(CCc3ccccc3)c2n1,104%,19.4% (inactive)
CC(C)(C)n1nc2c(c1NC(=O)COc1ccc(Cl)cc1)CSC2,95.3%,30.9% (inactive)
COc1cccc(N2CCN(Cc3nc(N)nc(Nc4ccccc4OC)n3)CC2)c1,104%,2.5% (inactive)
Cc1cc(C)cc(NC(=O)N2CCC(c3nc4ccccc4o3)CC2)c1,110%,-66.7% (inactive)
O=C1CCC(=O)N1OCCCCOc1ccccc1,106%,7.8% (inactive)
Cc1cc(C)c2c(=O)[nH]c(=O)n(Cc3ccccc3)c2n1,103%,0.6% (inactive)
Cc1ccc(CNC(=O)C2CCCN(S(=O)(=O)c3cccnc3)C2)cc1 (stereo not given),88.5%,-250% (inactive)
COc1ccccc1OC(=O)c1ccc(SC)cc1OC,116%,7.8% (inactive)
COc1ccccc1OC(=O)c1ccc2nsnc2c1,103%,-75.4% (inactive)
CCCCCCNC(=O)Cc1c(O)c2ccccc2[nH]c1=O,103%,20.8% (inactive)
CCCOc1nc(N)c(C#N)c(-c2ccccc2F)c1C#N,99.6%,-22.8% (inactive)
CCOC(=O)c1cc(-c2ccc(Cl)s2)nc2c1c(C)nn2C,106%,-142% (inactive)
COc1ccc(-n2c(SCC(=O)Nc3ccc(C(=O)O)cc3)nnc2-c2cccs2)cc1,150%,-43.4% (inactive)
COC(=O)c1nc2n(n1)C(c1ccc(OC)c(OC)c1)C(C(=O)OC1CCCCC1)=C(C)N2 (stereo not given),89.6%,26.7% (inactive)
O=C(NC12CC3CC(CC(C3)C1)C2)C1CCCN1C(=O)NC1CCCCC1 (stereo not given),110%,-17.6% (inactive)
O=C(Nc1cccc(C(F)(F)F)c1)c1cccnc1N1CCCC1,118%,-32.4% (inactive)
COCCn1c(SCC(=O)Nc2nnc(C)s2)nnc1-c1ccncc1,115%,-32.1% (inactive)
Cc1noc(C)c1S(=O)(=O)NCCN1CCN(c2ccccc2)CC1,141%,-42.6% (inactive)
c1ccc(OCCOc2ncnc3sccc23)cc1,125%,-62.1% (inactive)
CC(c1nnc(SCC(=O)Nc2sccc2C#N)n1-c1ccc(Cl)cc1)N(C)C (stereo not given),143%,-28.9% (inactive)
CNC(=O)c1ccccc1NC(=O)c1c(O)c2c([nH]c1=O)CCCC2,108%,-19.5% (inactive)
O=C(C1CCC1)N1CCc2cc(S(=O)(=O)Nc3ccc4c(c3)OCO4)ccc21,137%,3.5% (inactive)
Cc1c(C(=O)OC(C)C)[nH]c2c1C(=O)CCC2,99%,54.6% (inactive)
Cc1nc(-c2cnn(-c3ccccc3)c2)c2cc(C)oc2n1,159%,-48.6% (inactive)
COc1ccc(OC(C)C(=O)N2CC(C)OC(C)C2)cc1 (stereo not given),120%,-7.5% (inactive)

# Molecular target: Voltage-gated potassium channel subunit beta-2 (Rattus norvegicus) (UniProt P62483)
# Test: KvBeta enzyme negative modulators, primary screen, biochemical, NADPH fluorescence (AID 622);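 further: slope of raw intensity against log time taken from 70 to 1610 s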
# Conditions: recombinant KvBeta, 4-cyanobenzaldehyde reduction, at 10 µM, stronger effect = higher value
# Sequence of Voltage-gated potassium channel subunit beta-2 (Rattus norvegicus) (P62483 whole entry, looked up): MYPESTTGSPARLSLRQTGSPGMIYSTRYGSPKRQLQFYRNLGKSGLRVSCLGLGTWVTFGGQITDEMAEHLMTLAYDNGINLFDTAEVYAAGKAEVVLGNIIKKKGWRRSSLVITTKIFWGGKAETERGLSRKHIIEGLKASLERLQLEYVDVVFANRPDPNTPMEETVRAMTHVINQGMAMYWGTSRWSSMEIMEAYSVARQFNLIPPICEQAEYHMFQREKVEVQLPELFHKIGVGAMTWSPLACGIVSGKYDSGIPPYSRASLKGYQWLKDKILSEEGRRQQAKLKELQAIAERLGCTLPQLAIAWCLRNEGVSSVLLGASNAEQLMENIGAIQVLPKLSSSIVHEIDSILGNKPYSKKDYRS
row,SMILES,fluorescence slope
1,CCSc1nc2c(c(=O)n(C)c(=O)n2C)n1Cc1ccc(Cl)cc1,-0.527 (inactive)
2,COc1ccccc1N1CCN(C(=O)c2oc3cc(C)c(C)cc3c2C)CC1,-0.546 (inactive)
3,CC(C)CCNC(=O)NC(=O)CSc1nnc(-c2ccccc2Br)o1,-0.458 (inactive)
4,C=CCSc1ncccc1C(=O)O,-0.556 (inactive)
5,CC1CCc2nc(NC(=O)CN3CCN(Cc4ccc5c(c4)OCO5)CC3)sc2C1 (stereo not given),-0.544 (inactive)
6,CC(=O)CC(=O)Nc1ccccc1NC(C)=O,-0.579 (inactive)
7,CC(C)OC(=O)CSc1nnc(Cc2ccccc2)n1Cc1ccco1,-0.419 (inactive)
8,O=C(NCCN1CCCC1)C1COc2ccccc2O1 (stereo not given),-0.587 (inactive)
9,COC(=O)c1ccc2c(=O)n(Cc3ccco3)c(SCC(=O)Nc3ccc(C)c(Cl)c3)nc2c1,-0.436 (inactive)
10,CCC1(CC)C(=O)C(C)(C)C(=O)OC1c1cccs1 (stereo not given),-0.454 (inactive)
11,CCOc1ccc(OCC)c2sc(C)nc12,-0.591 (inactive)
12,CC(=O)Nc1cccc(-c2nnc(-c3ccccc3)o2)c1,-0.582 (inactive)
13,CCOC(=O)C1=C(C)NC(=O)C(C#N)C1c1ccco1 (stereo not given),-0.39 (inactive)
14,O=C1CN=C(Nc2cccc(C(F)(F)F)c2)N1C1CCCC1,-0.436 (inactive)
15,COc1ccc(-c2nnc3ccc(SC(C(C)=O)C(C)=O)nn23)cc1OC,-0.348 (inactive)
16,CSc1nnc2c3ccccc3n(CCc3ccccc3)c2n1,-0.342 (inactive)
17,CC(C)(C)n1nc2c(c1NC(=O)COc1ccc(Cl)cc1)CSC2,-0.467 (inactive)
18,COc1cccc(N2CCN(Cc3nc(N)nc(Nc4ccccc4OC)n3)CC2)c1,-0.562 (inactive)
19,Cc1cc(C)cc(NC(=O)N2CCC(c3nc4ccccc4o3)CC2)c1,-0.494 (inactive)
20,O=C1CCC(=O)N1OCCCCOc1ccccc1,-0.421 (inactive)

row,SMILES,fluorescence slope
1,Cc1cc(C)c2c(=O)[nH]c(=O)n(Cc3ccccc3)c2n1,-0.53 (inactive)
2,Cc1ccc(CNC(=O)C2CCCN(S(=O)(=O)c3cccnc3)C2)cc1 (stereo not given),-0.573 (inactive)
3,COc1ccccc1OC(=O)c1ccc(SC)cc1OC,-0.57 (inactive)
4,COc1ccccc1OC(=O)c1ccc2nsnc2c1,-0.585 (inactive)
5,CCCCCCNC(=O)Cc1c(O)c2ccccc2[nH]c1=O,-0.354 (inactive)
6,CCCOc1nc(N)c(C#N)c(-c2ccccc2F)c1C#N,-0.547 (inactive)
7,CCOC(=O)c1cc(-c2ccc(Cl)s2)nc2c1c(C)nn2C,-0.494 (inactive)
8,COc1ccc(-n2c(SCC(=O)Nc3ccc(C(=O)O)cc3)nnc2-c2cccs2)cc1,-0.451 (inactive)
9,COC(=O)c1nc2n(n1)C(c1ccc(OC)c(OC)c1)C(C(=O)OC1CCCCC1)=C(C)N2 (stereo not given),-0.315 (inactive)
10,O=C(NC12CC3CC(CC(C3)C1)C2)C1CCCN1C(=O)NC1CCCCC1 (stereo not given),-0.284 (inactive)
11,O=C(Nc1cccc(C(F)(F)F)c1)c1cccnc1N1CCCC1,-0.531 (inactive)
12,COCCn1c(SCC(=O)Nc2nnc(C)s2)nnc1-c1ccncc1,-0.172 (inactive)
13,Cc1noc(C)c1S(=O)(=O)NCCN1CCN(c2ccccc2)CC1,-0.546 (inactive)
14,c1ccc(OCCOc2ncnc3sccc23)cc1,-0.583 (inactive)
15,CC(c1nnc(SCC(=O)Nc2sccc2C#N)n1-c1ccc(Cl)cc1)N(C)C (stereo not given),-0.463 (inactive)
16,CNC(=O)c1ccccc1NC(=O)c1c(O)c2c([nH]c1=O)CCCC2,-0.47 (inactive)
17,O=C(C1CCC1)N1CCc2cc(S(=O)(=O)Nc3ccc4c(c3)OCO4)ccc21,-0.391 (inactive)
18,Cc1c(C(=O)OC(C)C)[nH]c2c1C(=O)CCC2,-0.592 (inactive)
19,Cc1nc(-c2cnn(-c3ccccc3)c2)c2cc(C)oc2n1,-0.572 (inactive)
20,COc1ccc(OC(C)C(=O)N2CC(C)OC(C)C2)cc1 (stereo not given),-0.566 (inactive)
